Several values for one entry are separate records, joined by “and”; a condition that tells them apart may be missing. Equal entries are not always repeated. The source holds several records for some structures; these can differ, active in one and inactive in another. Activity calls are given as the source filed them. The calls were made as follows: active = hit-call score of the fitted dose curve at least 0.9, where 1 is the maximum; inactive = score below 0.9.
Tests used:
[1] = read-out: Monokine induced gamma interferon (MIG), CXCL9 (gene 4283); experiment: BSK_hDFCGF_MIG: BioMAP Diversity Plus: hDFCGF Assay for Monokine induced gamma interferon (MIG) Biomarker Activity (AID 2283063); settings: primary human foreskin fibroblasts; actives raise or lower the signal
Summary of the method: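 MIG signal, determined by ELISA, reflects 24 h chemical exposure of human skin primary fibroblasts. DMSO serves as negative control and baseline.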

[2] = read-out: Matrix Metallopeptidase 1 (MMP1), MMP1 (gene 4312); experiment: BSK_hDFCGF_MMP1: BioMAP Diversity Plus: hDFCGF Assay for Matrix Metallopeptidase 1 (MMP1) Biomarker Activity (AID 2283064); settings: primary human foreskin fibroblasts; actives raise or lower the signal
Summary of the method: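 ELISA read-out of MMP1 from human foreskin fibroblasts (primary skin cells), 24 h post-dose. Gain or loss of signal was fitted bidirectionally versus DMSO negative control; cytotoxicity was checked by SRB in parallel cultures.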

[3] = read-out: Vascular cell adhesion molecule 1 (VCAM1), VCAM1 (gene 7412); experiment: BSK_hDFCGF_VCAM1: BioMAP Diversity Plus: hDFCGF Assay for Vascular cell adhesion molecule 1 (VCAM1) Biomarker Activity (AID 2283065); settings: primary human foreskin fibroblasts; actives raise or lower the signal;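 as to AC50: VCAM-1 protein level quantified by ELISA after 24 h chemical exposure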
Summary of the method: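 Cells are dosed, cultured for 24 h, then VCAM-1 is quantified by ELISA; signal increases and decreases are both fitted relative to DMSO.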

[4] = read-out: Intercellular Adhesion Molecule 1 (ICAM1), ICAM1 (gene 3383); experiment: BSK_KF3CT_ICAM1: BioMAP Diversity Plus: KF3CT Assay for Intercellular Adhesion Molecule 1 (ICAM1) Biomarker Activity (AID 2283067); settings: primary human keratinocytes with fibroblasts; actives raise or lower the signal
Summary of the method: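 Dose the keratinocyte/fibroblast co-culture, wait 24 h, measure ICAM-1 by ELISA, then fit increases or decreases against DMSO. Cytotoxicity is checked in parallel cultures by SRB total-protein staining.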

[5] = read-out: Interferon-gamma inducible Protein 10 (IP10), CXCL10 (gene 3627); experiment: BSK_KF3CT_IP10: BioMAP Diversity Plus: KF3CT Assay for Interferon-gamma inducible Protein 10 (IP10) Biomarker Activity (AID 2283068); settings: primary human keratinocytes with fibroblasts; actives raise or lower the signal
Summary of the method: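 ELISA read-out of IP-10 after 24 h chemical dosing of human skin primary co-culture (keratinocytes, foreskin fibroblasts). Gain or loss of signal relative to DMSO, bidirectional curve fit.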

[6] = BSK_KF3CT_SRB: Viability Assessment in the BioMAP Diversity Plus: KF3CT Assay (AID 2283069); settings: primary human keratinocytes with fibroblasts;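 also: total protein by sulforhodamine B staining as a cytotoxicity measure; read 24 h after compound addition; fitted for both signal gain and loss against DMSO baseline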
Summary of the method: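 SRB read-out at 560 nm (0.1% stain, TCA-fixed cells) gauges overt cytotoxicity in a human skin keratinocyte–fibroblast co-culture 24 h post-dosing. Signal change was fitted bidirectionally relative to DMSO control.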

[7] = read-out: Interleukin-1 alpha (IL1a), IL1A (gene 3552); experiment: BSK_KF3CT_IL1a: BioMAP Diversity Plus: KF3CT Assay for Interleukin-1 alpha (IL1a) Biomarker Activity (AID 2283070); settings: primary human keratinocytes with fibroblasts; actives raise or lower the signal
Summary of the method: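 Primary skin co-culture (keratinocytes, foreskin fibroblasts), 24 h exposure; ELISA for IL-1a; bidirectional curve fit vs DMSO.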

[8] = read-out: TIMP metallopeptidase inhibitor 2 (TIMP2), TIMP2 (gene 7077); experiment: BSK_KF3CT_TIMP2: BioMAP Diversity Plus: KF3CT Assay for TIMP metallopeptidase inhibitor 2 (TIMP2) Biomarker Activity (AID 2283071); settings: primary human keratinocytes with fibroblasts; actives raise or lower the signal
Summary of the method: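 Measurements come from ELISA detection of TIMP-2 at 24 hours in a dosed human keratinocyte and foreskin fibroblast co-culture. DMSO serves as negative control and baseline.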

[9] = read-out: Plasminogen activator inhibitor-1 (PAI1), SERPINE1 (gene 5054); experiment: BSK_hDFCGF_PAI1: BioMAP Diversity Plus: hDFCGF Assay for Plasminogen activator inhibitor-1 (PAI1) Biomarker Activity (AID 2283066); settings: primary human foreskin fibroblasts; actives raise or lower the signal
Summary of the method: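 Human skin fibroblast cultures receive chemical for 24 h before PAI-1 is measured by ELISA; signal changes are fitted bidirectionally against DMSO-treated wells.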

[10] = read-out: Transforming growth factor beta 1 (TGFb1), TGFB1 (gene 7040); experiment: BSK_KF3CT_TGFb1: BioMAP Diversity Plus: KF3CT Assay for Transforming growth factor beta 1 (TGFb1) Biomarker Activity (AID 2283072); settings: primary human keratinocytes with fibroblasts; actives raise or lower the signal
Summary of the method: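 TGF-b1 ELISA on a 24 h dosed co-culture of human keratinocytes and foreskin fibroblasts; cytotoxicity tracked in parallel cultures by SRB staining.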

Oc1c(Cl)cc(Cl)cc1Sc1cc(Cl)cc(Cl)c1O
AC50 [1]: 2.22 µM (active) | AC50 [2]: 2.14 µM (active) and 2.37 µM (active) | AC50 [3]: 1.43 µM (active) and 1.52 µM (active) | AC50 [4]: 3.11 µM (active) and 3.28 µM (active) | AC50 [5]: 2.75 µM (active) and 2.98 µM (active) | outcome [6]: inactive | AC50 [7]: 2.22 µM (active) and 2.17 µM (active) | AC50 [8]: 1.96 µM (active) and 2.15 µM (active)

O=P(O)(O)CCC(F)(F)C(F)(F)C(F)(F)C(F)(F)C(F)(F)C(F)(F)F
outcome [1]: inactive | outcome [2]: inactive | outcome [3]: inactive | outcome [4]: inactive | outcome [5]: inactive | outcome [6]: inactive | outcome [7]: inactive | outcome [8]: inactive

O=S(=O)(O)C(F)(F)C(F)(F)C(F)(F)C(F)(F)C(F)(F)C(F)(F)C(F)(F)C(F)(F)C(F)(F)C(F)(F)F
outcome [1]: inactive | outcome [2]: inactive | AC50 [3]: 0.201 µM (active) | outcome [3]: inactive | outcome [9]: inactive | AC50 [4]: 6.49 µM (active) and 3.75 µM (active) | outcome [5]: inactive | outcome [6]: inactive | outcome [7]: inactive | outcome [8]: inactive

O=C(CC(=O)C(F)(F)C(F)(F)C(F)(F)F)c1cccs1
AC50 [1]: 7.78 µM (active) | outcome [1]: inactive | AC50 [2]: 7.77 µM (active) | outcome [2]: inactive | outcome [3]: inactive | outcome [4]: inactive | outcome [5]: inactive | outcome [6]: inactive | outcome [7]: inactive | outcome [8]: inactive

C=CC(=O)OCCC(F)(F)C(F)(F)C(F)(F)C(F)(F)C(F)(F)C(F)(F)C(F)(F)C(F)(F)F
outcome [1]: inactive | outcome [2]: inactive | outcome [3]: inactive | outcome [4]: inactive | outcome [5]: inactive | outcome [6]: inactive | outcome [7]: inactive | outcome [8]: inactive

C[C@]12CC[C@@H]3c4ccc(O)cc4CC[C@H]3[C@@H]1C[C@@H](O)[C@@H]2O
outcome [1]: inactive | outcome [2]: inactive | outcome [3]: inactive | outcome [4]: inactive | outcome [5]: inactive | outcome [6]: inactive | outcome [7]: inactive | outcome [8]: inactive | outcome [10]: inactive

Oc1ccc(Cc2ccccc2O)cc1
outcome [1]: inactive | outcome [2]: inactive | outcome [3]: inactive | outcome [4]: inactive | outcome [5]: inactive | outcome [6]: inactive | outcome [7]: inactive | outcome [8]: inactive

O=C1c2ccc(O)c(O)c2C(=O)c2c(O)ccc(O)c21
outcome [1]: inactive | outcome [2]: inactive | outcome [3]: inactive | outcome [9]: inactive | outcome [4]: inactive | outcome [5]: inactive | outcome [6]: inactive | outcome [7]: inactive | outcome [8]: inactive | outcome [10]: inactive

CC[N+](CC)(CC)Cc1ccccc1
outcome [1]: inactive | outcome [2]: inactive | outcome [3]: inactive | outcome [9]: inactive | outcome [4]: inactive | outcome [5]: inactive | outcome [6]: inactive | outcome [7]: inactive | outcome [8]: inactive | outcome [10]: inactive

Cc1[nH]nc2c1N=C(c1ccccc1Cl)c1cc([N+](=O)[O-])ccc1N2
AC50 [1]: 31.1 µM (active) | AC50 [2]: 2.47 µM (active) | outcome [3]: inactive | AC50 [9]: 5.16 µM (active) | outcome [4]: inactive | outcome [5]: inactive | outcome [6]: inactive | outcome [7]: inactive | outcome [8]: inactive | outcome [10]: inactive

O=C(O)C(F)(F)OC(F)(F)C(F)(F)OC(F)(F)C(F)(F)OC(F)(F)C(F)(F)C(F)(F)C(F)(F)F
AC50 [1]: 12.1 µM (active) and 10.3 µM (active) | AC50 [2]: 7.6 µM (active) and 8.44 µM (active) | AC50 [3]: 7.84 µM (active) and 6.66 µM (active) | AC50 [4]: 20.7 µM (active) and 21.8 µM (active) | AC50 [5]: 7.51 µM (active) and 7.14 µM (active) | AC50 [6]: 8.04 µM (active) | outcome [6]: inactive | AC50 [7]: 14.2 µM (active) and 11.1 µM (active) | AC50 [8]: 8.14 µM (active) and 7.33 µM (active)

CCOC(=O)CN[C@@H](C(=O)N1CC[C@H]1C(=O)NCc1ccc(/C(N)=N/O)cc1)C1CCCCC1
outcome [1]: inactive | outcome [2]: inactive | outcome [3]: inactive | outcome [4]: inactive | outcome [5]: inactive | outcome [6]: inactive | outcome [7]: inactive | outcome [8]: inactive | outcome [10]: inactive

N=C(N)c1ccc(OCCCCCOc2ccc(C(=N)N)cc2)cc1
outcome [1]: inactive | AC50 [3]: 28.1 µM (active) | AC50 [9]: 28.5 µM (active) | outcome [4]: inactive | outcome [5]: inactive | outcome [6]: inactive | outcome [7]: inactive | outcome [8]: inactive | outcome [10]: inactive

COCN(COC)c1nc(N(COC)COC)nc(N(COC)COC)n1
outcome [1]: inactive | outcome [2]: inactive | outcome [3]: inactive | outcome [4]: inactive | outcome [5]: inactive | outcome [6]: inactive | outcome [7]: inactive | outcome [8]: inactive | outcome [10]: inactive

CC1=NN(c2ccccc2)C(=O)C1
outcome [1]: inactive | outcome [2]: inactive | outcome [3]: inactive | outcome [4]: inactive | outcome [5]: inactive | outcome [6]: inactive | outcome [7]: inactive | outcome [8]: inactive | outcome [10]: inactive

Oc1cc2ccccc2cc1O
outcome [1]: inactive | outcome [2]: inactive | outcome [3]: inactive | outcome [4]: inactive | outcome [5]: inactive | outcome [6]: inactive | outcome [7]: inactive | outcome [8]: inactive | outcome [10]: inactive

O=C1NS(=O)(=O)c2ccccc21
outcome [1]: inactive | outcome [2]: inactive | outcome [3]: inactive | outcome [4]: inactive | outcome [5]: inactive | outcome [6]: inactive | outcome [7]: inactive | outcome [8]: inactive | outcome [10]: inactive

Cc1ccc(N=Nc2c(O)ccc3ccccc23)c(C)c1
outcome [1]: inactive | outcome [2]: inactive | AC50 [3]: 5.25 µM (active) | outcome [4]: inactive | outcome [5]: inactive | outcome [6]: inactive | outcome [7]: inactive | AC50 [8]: 4.11 µM (active) | outcome [10]: inactive

— PubChem BioAssay (EPA / NIEHS)
